Laboratory results from PubChem BioAssay (NCI).
Compounds without any hit were thinned out: in the full panel of roughly 83,000, 20% have a hit.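 Assay: single dose, 48 h. Readout: percent growth (0 = no net growth; negative = cell death). Active: <10.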 Calls of active or inactive are those of the source.

How the values were obtained:
Assay in all cases: NCI-60 one-dose screen, 48 h (100 = growth as untreated, 0 = no growth, -100 = all killed)
HCT-15 colon = conditions: 10 µM unless noted
HT29 colon = conditions: 10 µM unless noted
SNB-75 CNS = conditions: 10 µM unless noted
SNB-19 CNS = conditions: 10 µM unless noted
U251 CNS = conditions: 10 µM unless noted
PC-3 prostate = conditions: 10 µM unless noted
SK-MEL-5 melanoma = conditions: 10 µM unless noted
UACC-62 melanoma = conditions: 10 µM unless noted
LOX IMVI melanoma = conditions: 10 µM
SK-MEL-28 melanoma = conditions: 10 µM unless noted
SK-MEL-2 melanoma = conditions: 10 µM unless noted
EKVX NSCLC = conditions: 10 µM unless noted
SN12C renal = conditions: 10 µM unless noted
UO-31 renal = conditions: 10 µM unless noted
TK-10 renal = conditions: 10 µM unless noted
ACHN renal = conditions: 10 µM unless noted
CAKI-1 renal = conditions: 10 µM unless noted
A498 renal = conditions: 10 µM unless noted
CCRF-CEM leukemia = conditions: 10 µM unless noted
MOLT-4 leukemia = conditions: 10 µM unless noted

Measured: growth

Cc1[nH]n(-c2ccccc2)c(=O)c1C=NC(=S)C(N)=S
inactive: HCT-15 colon 99.3% | HT29 colon 111% | SNB-75 CNS 87.5% | SNB-19 CNS 96.8% | U251 CNS 100% | PC-3 prostate 85.8% | SK-MEL-5 melanoma 99.3% | UACC-62 melanoma 93% | LOX IMVI melanoma 99.7% | SK-MEL-28 melanoma 110% | SK-MEL-2 melanoma 109% | EKVX NSCLC 103% | SN12C renal 105% | UO-31 renal 85.2% | TK-10 renal 125% | ACHN renal 100% | CAKI-1 renal 97.2% | A498 renal 93.8% | CCRF-CEM leukemia 94.1% | MOLT-4 leukemia 102%

O=C(NCCc1ccccc1)/C(=C\c1ccc(Cl)cc1Cl)NC(=O)c1ccccc1
inactive: HCT-15 colon 98.4% | HT29 colon 98.3% | SNB-75 CNS 83.4% | SNB-19 CNS 99.2% | U251 CNS 97% | PC-3 prostate 88.8% | SK-MEL-5 melanoma 96.4% | UACC-62 melanoma 98.6% | LOX IMVI melanoma 92.7% | SK-MEL-28 melanoma 105% | SK-MEL-2 melanoma 114% | EKVX NSCLC 96% | SN12C renal 96.1% | UO-31 renal 88.5% | TK-10 renal 96.6% | ACHN renal 98.9% | CAKI-1 renal 92.9% | A498 renal 87.5% | CCRF-CEM leukemia 97.9% | MOLT-4 leukemia 94.7%

OCc1cccnc1
inactive: HCT-15 colon 92.4% | HT29 colon 107% | SNB-75 CNS 102% | SNB-19 CNS 96.8% | U251 CNS 91.8% | PC-3 prostate 94.7% | SK-MEL-5 melanoma 116% | UACC-62 melanoma 103% | LOX IMVI melanoma 104% | SK-MEL-28 melanoma 111% | SK-MEL-2 melanoma 94% | EKVX NSCLC 107% | SN12C renal 99.2% | UO-31 renal 81.7% | TK-10 renal 102% | ACHN renal 102% | CAKI-1 renal 35.5% | A498 renal 78.4% | CCRF-CEM leukemia 92.1% | MOLT-4 leukemia 109%

CC(=O)C1C(=O)C(=O)N(c2cccc([N+](=O)[O-])c2)C1=O (stereo unspecified)
inactive: HCT-15 colon 102% | HT29 colon 105% | SNB-75 CNS 93.9% | SNB-19 CNS 104% | U251 CNS 97.3% | PC-3 prostate 98.2% | SK-MEL-5 melanoma 107% | UACC-62 melanoma 100% | LOX IMVI melanoma 105% | SK-MEL-28 melanoma 107% | SK-MEL-2 melanoma 114% | EKVX NSCLC 108% | SN12C renal 101% | UO-31 renal 105% | TK-10 renal 125% | ACHN renal 104% | CAKI-1 renal 102% | A498 renal 79.2% | CCRF-CEM leukemia 106% | MOLT-4 leukemia 101%

CSCC[C@@H]1C(=O)N(C)[C@H](C(C)(C)C)N1C(=O)c1ccccc1
inactive: HCT-15 colon 113% | HT29 colon 116% | SNB-75 CNS 85.2% | SNB-19 CNS 114% | U251 CNS 99.3% | PC-3 prostate 104% | SK-MEL-5 melanoma 106% | UACC-62 melanoma 101% | LOX IMVI melanoma 95.4% | SK-MEL-28 melanoma 107% | SK-MEL-2 melanoma 106% | EKVX NSCLC 102% | SN12C renal 104% | UO-31 renal 90.4% | TK-10 renal 106% | ACHN renal 110% | CAKI-1 renal 100% | A498 renal 126% | CCRF-CEM leukemia 111% | MOLT-4 leukemia 116%

CC1(c2ccccc2)CO1 (stereo unspecified)
inactive: HCT-15 colon 102% | HT29 colon 112% | SNB-75 CNS 89.9% | SNB-19 CNS 102% | U251 CNS 97.6% | PC-3 prostate 104% | SK-MEL-5 melanoma 105% | UACC-62 melanoma 104% | LOX IMVI melanoma 103% | SK-MEL-28 melanoma 105% | SK-MEL-2 melanoma 107% | EKVX NSCLC 111% | SN12C renal 107% | UO-31 renal 85.8% | TK-10 renal 102% | ACHN renal 102% | CAKI-1 renal 107% | A498 renal 131% | CCRF-CEM leukemia 97.7% | MOLT-4 leukemia 99.6%

CC(=O)C1C(=O)C(=O)N(c2ccc(Cl)c(Cl)c2)C1=O (stereo unspecified)
inactive: HCT-15 colon 93.8% | HT29 colon 107% | SNB-75 CNS 78.3% | SNB-19 CNS 107% | U251 CNS 101% | PC-3 prostate 96.9% | SK-MEL-5 melanoma 107% | UACC-62 melanoma 101% | LOX IMVI melanoma 94.4% | SK-MEL-28 melanoma 103% | SK-MEL-2 melanoma 111% | EKVX NSCLC 92.1% | SN12C renal 97.4% | UO-31 renal 95.2% | TK-10 renal 107% | ACHN renal 97.8% | CAKI-1 renal 93.4% | A498 renal 118% | CCRF-CEM leukemia 115% | MOLT-4 leukemia 91.5%

CCOc1ccc(NC(=S)N2CCC(CCCC3CCN(C(=S)Nc4ccc(OCC)cc4)CC3)CC2)cc1
active: UO-31 renal -7.89%
inactive: HCT-15 colon 84% | HT29 colon 87.7% | SNB-75 CNS 80.3% | SNB-19 CNS 96% | U251 CNS 95.1% | PC-3 prostate 99% | SK-MEL-5 melanoma 42.2% | UACC-62 melanoma 83.7% | LOX IMVI melanoma 95.5% | SK-MEL-28 melanoma 94.9% | SK-MEL-2 melanoma 104% | EKVX NSCLC 60.5% | SN12C renal 95.9% | TK-10 renal 96.9% | ACHN renal 82.8% | CAKI-1 renal 69.7% | A498 renal 79% | CCRF-CEM leukemia 81.6% | MOLT-4 leukemia 73.7%

CCCCN(C=S)CCCC
inactive: HCT-15 colon 98.1% | HT29 colon 102% | SNB-75 CNS 87.4% | SNB-19 CNS 94.3% | U251 CNS 90.3% | PC-3 prostate 91.5% | SK-MEL-5 melanoma 101% | UACC-62 melanoma 96.4% | LOX IMVI melanoma 106% | SK-MEL-28 melanoma 96.2% | SK-MEL-2 melanoma 91.8% | EKVX NSCLC 103% | SN12C renal 97.5% | UO-31 renal 93.5% | TK-10 renal 98.4% | ACHN renal 95.7% | CAKI-1 renal 95.2% | A498 renal 91.4% | CCRF-CEM leukemia 95.7% | MOLT-4 leukemia 91.4%

CCCCc1ccc2nc(NC(=O)OC)[nH]c2c1
active: HCT-15 colon 7.85% | SK-MEL-5 melanoma -49.2% | A498 renal -5.63% | CCRF-CEM leukemia -15.5% | MOLT-4 leukemia -18.9%
inactive: HT29 colon 12.2% | SNB-75 CNS 65.1% | SNB-19 CNS 14.7% | U251 CNS 22.2% | PC-3 prostate 22.5% | UACC-62 melanoma 41% | LOX IMVI melanoma 25.2% | SK-MEL-28 melanoma 58.8% | SK-MEL-2 melanoma 44.4% | EKVX NSCLC 60.3% | SN12C renal 34.5% | UO-31 renal 36.1% | TK-10 renal 57.6% | ACHN renal 39.2% | CAKI-1 renal 19.5%

Cc1cc(Nc2ccc3c(c2)OCO3)c2cc3c(cc2n1)OCO3
active: SNB-19 CNS 0.716% | A498 renal -1.69% | CCRF-CEM leukemia -7.98%
inactive: HCT-15 colon 19.9% | HT29 colon 15.8% | SNB-75 CNS 25.6% | U251 CNS 19.9% | PC-3 prostate 10.6% | SK-MEL-5 melanoma 22.6% | UACC-62 melanoma 34% | LOX IMVI melanoma 14.3% | SK-MEL-28 melanoma 34.2% | SK-MEL-2 melanoma 22.5% | EKVX NSCLC 44.9% | SN12C renal 47% | UO-31 renal 28.5% | TK-10 renal 59.7% | ACHN renal 50.9% | CAKI-1 renal 19.5% | MOLT-4 leukemia 35.8%

CSc1nsc(N)n1
inactive: HCT-15 colon 95.5% | HT29 colon 95.1% | SNB-75 CNS 87.4% | SNB-19 CNS 96% | U251 CNS 94.9% | PC-3 prostate 93.6% | SK-MEL-5 melanoma 101% | UACC-62 melanoma 93.1% | LOX IMVI melanoma 98.2% | SK-MEL-28 melanoma 106% | SK-MEL-2 melanoma 94.2% | EKVX NSCLC 97.4% | SN12C renal 96% | UO-31 renal 82.3% | TK-10 renal 101% | ACHN renal 107% | CAKI-1 renal 97.2% | A498 renal 87.5% | CCRF-CEM leukemia 108% | MOLT-4 leukemia 97.9%

C/C(O)=C(/C=N\C(=S)Nc1ccc(S(=O)(=O)Nc2nccs2)cc1)C(=O)Nc1ccccc1C
inactive: HCT-15 colon 102% | HT29 colon 116% | SNB-75 CNS 89% | SNB-19 CNS 92.7% | U251 CNS 84% | PC-3 prostate 84.9% | SK-MEL-5 melanoma 93% | UACC-62 melanoma 81.8% | LOX IMVI melanoma 92% | SK-MEL-28 melanoma 110% | SK-MEL-2 melanoma 115% | EKVX NSCLC 101% | SN12C renal 87.5% | UO-31 renal 93.2% | TK-10 renal 111% | ACHN renal 99.9% | CAKI-1 renal 91.9% | A498 renal 60.5% | CCRF-CEM leukemia 87.4% | MOLT-4 leukemia 83.7%

Cc1ccc(N)c(S(=O)(=O)O)c1
inactive: HCT-15 colon 103% | HT29 colon 96.1% | SNB-75 CNS 75.6% | SNB-19 CNS 99.5% | U251 CNS 104% | PC-3 prostate 107% | SK-MEL-5 melanoma 98.1% | UACC-62 melanoma 98.9% | LOX IMVI melanoma 104% | SK-MEL-28 melanoma 126% | SK-MEL-2 melanoma 84.3% | EKVX NSCLC 110% | SN12C renal 100% | UO-31 renal 92.1% | TK-10 renal 128% | ACHN renal 102% | CAKI-1 renal 90.8% | A498 renal 118% | MOLT-4 leukemia 83.6%

CC(C)(CC(=O)O)CC(=O)O
inactive: HCT-15 colon 105% | HT29 colon 101% | SNB-75 CNS 90.2% | SNB-19 CNS 99.2% | U251 CNS 109% | PC-3 prostate 101% | SK-MEL-5 melanoma 97.7% | UACC-62 melanoma 98.7% | LOX IMVI melanoma 104% | SK-MEL-28 melanoma 99.2% | SK-MEL-2 melanoma 107% | EKVX NSCLC 97.4% | SN12C renal 97.2% | UO-31 renal 94% | TK-10 renal 96.5% | ACHN renal 104% | CAKI-1 renal 97.7% | CCRF-CEM leukemia 105% | MOLT-4 leukemia 100%

Nc1ncnc(Nc2ccccc2)n1
inactive: HCT-15 colon 103% | HT29 colon 108% | SNB-75 CNS 104% | SNB-19 CNS 109% | U251 CNS 111% | PC-3 prostate 101% | SK-MEL-5 melanoma 104% | UACC-62 melanoma 115% | LOX IMVI melanoma 104% | SK-MEL-28 melanoma 107% | SK-MEL-2 melanoma 103% | EKVX NSCLC 122% | SN12C renal 105% | UO-31 renal 86.5% | TK-10 renal 110% | ACHN renal 113% | CAKI-1 renal 92.7% | CCRF-CEM leukemia 104% | MOLT-4 leukemia 96.2%

ClCc1cccc2c(CCl)cccc12
inactive: HCT-15 colon 73.8% | HT29 colon 71.1% | SNB-75 CNS 88% | SNB-19 CNS 70.4% | U251 CNS 56.6% | PC-3 prostate 65.9% | SK-MEL-5 melanoma 77.6% | UACC-62 melanoma 64% | SK-MEL-28 melanoma 83.7% | SK-MEL-2 melanoma 84.3% | EKVX NSCLC 82.2% | SN12C renal 64.5% | UO-31 renal 60.4% | TK-10 renal 86.8% | ACHN renal 31.5% | CAKI-1 renal 15.2% | CCRF-CEM leukemia 29.8% | MOLT-4 leukemia 27.7%
active: LOX IMVI melanoma -51.8%
